From PubChem BioAssay (EPA / NIEHS)
The source made the active and inactive calls. Rule for the calls: active = hit-call score of the fitted dose curve at least 0.9, where 1 is the maximum; inactive = score below 0.9.

How the values were obtained:
[1] = read-out: catalase (CAT), CAT (gene 847); experiment: LTEA_HepaRG_CAT: Life Technologies and Expression Analysis (LTEA) Assay for catalase (CAT) using HepaRG (AID 2283452); settings: mRNA level, 48 h; actives raise or lower the signal
How it was run: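 HepaRG cells in serum-free induction medium, 0.5% DMSO vehicle, exposed 48 h in duplicate over 8 half-log concentrations from 100 uM. CAT mRNA measured by qRT-PCR, normalized to ACTB, GAPDH, POLR2A; bidirectional fit versus DMSO.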

[2] = read-out: flavin-containing dimethylaniline monooxygenases 3 (FMO3), FMO3 (gene 2328); experiment: LTEA_HepaRG_FMO3: Life Technologies and Expression Analysis (LTEA) Assay for flavin-containing dimethylaniline monooxygenases 3 (FMO3) using HepaRG (AID 2283453); settings: mRNA level, 48 h; actives raise or lower the signal
How it was run: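 Differentiated HepaRG cells in serum-free induction medium, exposed 48 h in duplicate to 8 half-log concentrations up to 100 uM in 0.5% DMSO. FMO3 mRNA by qRT-PCR, normalized to ACTB, GAPDH, POLR2A; bidirectional fit vs DMSO.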

[3] = read-out: Cytochrome P450 (CYP1A1), CYP1A1 (gene 1543); experiment: LTEA_HepaRG_CYP1A1: Life Technologies and Expression Analysis (LTEA) Assay for Cytochrome P450 (CYP1A1) using HepaRG (AID 2283454); settings: mRNA level, 48 h; actives raise or lower the signal
How it was run: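 CYP1A1 transcript levels measured by Fluidigm qRT-PCR against three housekeeping genes, 48 h after chemical dosing of human HepaRG cells (highest concentration 100 uM, half-log steps, 0.5% DMSO vehicle). Gain or loss of signal fitted relative to DMSO.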

[4] = read-out: CFLAR gene, CFLAR (gene 8837); experiment: LTEA_HepaRG_CFLAR: Life Technologies and Expression Analysis (LTEA) Assay for CFLAR gene using HepaRG (AID 2283455); settings: mRNA level, 48 h; actives raise or lower the signal
How it was run: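 Differentiated HepaRG cells in serum-free induction medium were exposed 48 h in duplicate to eight half-log concentrations up to 100 uM in 0.5% DMSO; mRNA measured by TaqMan qRT-PCR, normalized to ACTB, GAPDH, POLR2A; bidirectional fitting versus DMSO.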

[5] = read-out: Forkhead box O1 (FOXO1), FOXO1 (gene 2308); experiment: LTEA_HepaRG_FOXO1: Life Technologies and Expression Analysis (LTEA) Assay for Forkhead box O1 (FOXO1) using HepaRG (AID 2283456); settings: mRNA level, 48 h; actives raise or lower the signal
How it was run: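 Differentiated HepaRG cells, in serum-free induction medium with 0.5% DMSO, exposed 48 h in duplicate to 8-point half-log series from 100 uM. FOXO1 mRNA measured by TaqMan qRT-PCR, normalized to ACTB, GAPDH, POLR2A; bidirectional fit versus DMSO.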

[6] = read-out: growth arrest and DNA damage 45 (GADD45A), GADD45A (gene 1647); experiment: LTEA_HepaRG_GADD45A: Life Technologies and Expression Analysis (LTEA) Assay for growth arrest and DNA damage 45 (GADD45A) using HepaRG (AID 2283458); settings: mRNA level, 48 h; actives raise or lower the signal
How it was run: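 Differentiated HepaRG cells exposed 48 h in serum-free induction medium to 8 concentrations, top 100 uM in half-log steps, 0.5% DMSO. GADD45A mRNA quantified by qRT-PCR, normalized to ACTB, GAPDH and POLR2A; bidirectional fit versus DMSO.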

[7] = read-out: Forkhead box O3 (FOXO3), FOXO3 (gene 2309); experiment: LTEA_HepaRG_FOXO3: Life Technologies and Expression Analysis (LTEA) Assay for Forkhead box O3 (FOXO3) using HepaRG (AID 2283459); settings: mRNA level, 48 h; actives raise or lower the signal
How it was run: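 Differentiated human HepaRG cells, 48 h post-plating, exposed in duplicate for 48 h in serum-free induction medium; 8-point half-log series from 100 uM in 0.5% DMSO. FOXO3 mRNA by TaqMan qRT-PCR, normalized to ACTB/GAPDH/POLR2A; bidirectional fit versus DMSO.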

[8] = read-out: ABC Transporter (ABCB1), ABCB1 (gene 5243); experiment: LTEA_HepaRG_ABCB1: Life Technologies and Expression Analysis (LTEA) Assay for ABC Transporter (ABCB1) using HepaRG (AID 2283460); settings: mRNA level, 48 h; actives raise or lower the signal
How it was run: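 HepaRG cells exposed in duplicate for 48 h in serum-free induction medium to eight half-log concentrations up to 100 uM in 0.5% DMSO. ABCB1 mRNA quantified by qRT-PCR, normalised to ACTB, GAPDH and POLR2A; fitted bidirectionally versus DMSO.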

[9] = read-out: growth arrest and DNA damage 45 (GADD45B), GADD45B (gene 4616); experiment: LTEA_HepaRG_GADD45B: Life Technologies and Expression Analysis (LTEA) Assay for growth arrest and DNA damage 45 (GADD45B) using HepaRG (AID 2283461); settings: mRNA level, 48 h; actives raise or lower the signal
How it was run: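 Transcript level quantified by Fluidigm TaqMan qRT-PCR with three housekeeping genes for normalization, analyzed for up- or down-regulation against 0.5% DMSO. HepaRG cultures dosed 48 h at eight half-log concentrations up to 100 uM, duplicates.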

[10] = read-out: ABC Transporter (ABCC3), ABCC3 (gene 8714); experiment: LTEA_HepaRG_ABCC3: Life Technologies and Expression Analysis (LTEA) Assay for ABC Transporter (ABCC3) using HepaRG (AID 2283462); settings: mRNA level, 48 h; actives raise or lower the signal
How it was run: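 Transcript level by TaqMan qRT-PCR, normalised to three housekeeping genes, fitted in both directions relative to vehicle. Chemicals tested in duplicate at eight half-log concentrations up to 100 uM for 48 h on HepaRG cells (0.5% DMSO).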

[11] = read-out: ABC Transporter (ABCB11), ABCB11 (gene 8647); experiment: LTEA_HepaRG_ABCB11: Life Technologies and Expression Analysis (LTEA) Assay for ABC Transporter (ABCB11) using HepaRG (AID 2283463); settings: mRNA level, 48 h; actives raise or lower the signal
How it was run: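 Differentiated human HepaRG cells in serum-free induction medium, dosed in duplicate for 48 h. Eight-point half-log series from 100 uM in 0.5% DMSO; ABCB11 mRNA by qRT-PCR, normalized to ACTB, GAPDH, POLR2A, fitted bidirectionally versus DMSO.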

[12] = read-out: ABC Transporter (ABCC2), ABCC2 (gene 1244); experiment: LTEA_HepaRG_ABCC2: Life Technologies and Expression Analysis (LTEA) Assay for ABC Transporter (ABCC2) using HepaRG (AID 2283464); settings: mRNA level, 48 h; actives raise or lower the signal
How it was run: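 Endpoint is ABCC2 transcript level from qRT-PCR, normalized to three housekeeping genes and fitted bidirectionally relative to DMSO. Human HepaRG cells received test chemical for 48 h at up to 100 uM (8 points, half-log steps, 0.5% DMSO), duplicate wells.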

[13] = read-out: Broad substrate specificity ATP-binding cassette transporter ABCG2 (Homo sapiens) (UniProt Q9UNQ0); experiment: LTEA_HepaRG_ABCG2: Life Technologies and Expression Analysis (LTEA) Assay for ABC Transporter (ABCG2) using HepaRG (AID 2283465); settings: mRNA level, 48 h; actives raise or lower the signal
How it was run: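 Differentiated HepaRG cells were exposed for 48 h in serum-free induction medium to 8 half-log concentrations, top 100 uM, in 0.5% DMSO. ABCG2 mRNA was measured by qRT-PCR, normalized to ACTB, GAPDH and POLR2A, with bidirectional fitting versus DMSO.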

[14] = read-out: ATP-citrate lyase (ACLY), ACLY (gene 47); experiment: LTEA_HepaRG_ACLY: Life Technologies and Expression Analysis (LTEA) Assay for ATP-citrate lyase (ACLY) using HepaRG (AID 2283466); settings: mRNA level, 48 h; actives raise or lower the signal
How it was run: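 Differentiated HepaRG cells exposed 48 h in serum-free induction medium to eight half-log concentrations up to 100 uM in 0.5% DMSO, duplicates. Transcript measured by Fluidigm TaqMan qRT-PCR, normalized to ACTB, GAPDH, POLR2A; bidirectional fit versus DMSO.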

[15] = read-out: Peroxisomal acyl-coenzyme A oxidase 1 (ACOX1) gene, ACOX1 (gene 51); experiment: LTEA_HepaRG_ACOX1: Life Technologies and Expression Analysis (LTEA) Assay for Peroxisomal acyl-coenzyme A oxidase 1 (ACOX1) gene using HepaRG (AID 2283467); settings: mRNA level, 48 h; actives raise or lower the signal
How it was run: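 HepaRG cells, plated 48 h then switched to serum-free induction medium, were exposed in duplicate for 48 h to 8-point half-log concentrations up to 100 uM in 0.5% DMSO. ACOX1 mRNA was measured by qRT-PCR, normalized to ACTB/GAPDH/POLR2A, and fitted bidirectionally versus DMSO.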

[16] = read-out: Alkaline Phosphatase, Placental (ALPP) gene, ALPP (gene 250); experiment: LTEA_HepaRG_ALPP: Life Technologies and Expression Analysis (LTEA) Assay for Alkaline Phosphatase, Placental (ALPP) gene using HepaRG (AID 2283468); settings: mRNA level, 48 h; actives raise or lower the signal
How it was run: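 ALPP transcript level, measured by qRT-PCR and normalized to three housekeeping genes (ACTB, GAPDH, POLR2A), after 48 h dosing of differentiated HepaRG in serum-free induction medium. Top concentration 100 uM with half-log dilutions (8 points, 0.5% DMSO, duplicates); bidirectional fitting relative to DMSO.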

[17] = read-out: Bcl-2 (BAD) gene, BAD (gene 572); experiment: LTEA_HepaRG_BAD: Life Technologies and Expression Analysis (LTEA) Assay for Bcl-2 (BAD) gene using HepaRG (AID 2283469); settings: mRNA level, 48 h; actives raise or lower the signal
How it was run: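 Differentiated HepaRG cells were exposed in duplicate in 0.5% DMSO for 48 h to eight-point half-log concentrations up to 100 uM. BAD mRNA was measured by Fluidigm TaqMan qRT-PCR, normalized to ACTB, GAPDH and POLR2A, and fitted bidirectionally against DMSO.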

[18] = read-out: Bcl-2 (BAX) gene, BAX (gene 581); experiment: LTEA_HepaRG_BAX: Life Technologies and Expression Analysis (LTEA) Assay for Bcl-2 (BAX) gene using HepaRG (AID 2283470); settings: mRNA level, 48 h; actives raise or lower the signal
How it was run: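 Differentiated HepaRG cells exposed 48 h in serum-free induction medium, eight half-log concentrations from 100 uM, in duplicate, 0.5% DMSO vehicle. BAX mRNA by TaqMan qRT-PCR, normalised to ACTB, GAPDH and POLR2A.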

[19] = read-out: adenosine kinase (ADK) gene, ADK (gene 132); experiment: LTEA_HepaRG_ADK: Life Technologies and Expression Analysis (LTEA) Assay for adenosine kinase (ADK) gene using HepaRG (AID 2283471); settings: mRNA level, 48 h; actives raise or lower the signal
How it was run: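 Read-out is ADK transcript level measured by qRT-PCR and normalised to three housekeeping genes. Cells are human HepaRG, dosed for 48 h at up to 100 uM in 0.5% DMSO. Gain or loss of signal is fitted against DMSO controls.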

[20] = CEETOX_H295R_TESTO: CeeTox H295R High-throughput Steroidogenesis Assay for Testosterone (TESTO) (AID 2283457); settings: actives raise or lower the signal
How it was run: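 Testosterone secreted into the medium over 48 h by H295R cells (maximum passage 10) was quantified by LC-MS/MS after MTBE extraction. Fitted in both directions against DMSO, with concentrations diluted until MTT viability was ≥70%.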

Measured: AC50

Sequence of Broad substrate specificity ATP-binding cassette transporter ABCG2 (Homo sapiens) (Q9UNQ0 whole entry, looked up): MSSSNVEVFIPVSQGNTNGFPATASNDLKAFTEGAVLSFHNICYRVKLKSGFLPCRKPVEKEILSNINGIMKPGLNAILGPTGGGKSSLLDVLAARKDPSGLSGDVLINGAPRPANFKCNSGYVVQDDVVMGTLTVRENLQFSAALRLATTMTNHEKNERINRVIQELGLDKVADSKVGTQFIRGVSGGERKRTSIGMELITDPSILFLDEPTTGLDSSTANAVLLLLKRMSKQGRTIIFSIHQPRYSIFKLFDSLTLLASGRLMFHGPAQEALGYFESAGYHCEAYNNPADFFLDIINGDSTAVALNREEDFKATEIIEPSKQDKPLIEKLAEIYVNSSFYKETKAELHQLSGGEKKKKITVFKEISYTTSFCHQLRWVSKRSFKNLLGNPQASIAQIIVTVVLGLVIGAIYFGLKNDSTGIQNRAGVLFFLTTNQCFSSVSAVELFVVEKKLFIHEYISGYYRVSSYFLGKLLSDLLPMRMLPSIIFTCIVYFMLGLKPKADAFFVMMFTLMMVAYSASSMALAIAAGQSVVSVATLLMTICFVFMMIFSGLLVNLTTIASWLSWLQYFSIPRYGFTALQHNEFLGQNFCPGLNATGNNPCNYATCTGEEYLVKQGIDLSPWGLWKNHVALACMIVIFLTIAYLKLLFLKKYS

CN(C)c1ccc(C(=O)c2ccc(N(C)C)cc2)cc1
inactive: [1] | [4] | [5] | [6] | [7] | [8] | [9] | [10] | [11] | [12] | [13] | [14] | [15] | [17] | [18] | [19]
active: [2] 50 µM | [3] 14.6 µM | [16] 3.13 µM

CC(C)(O)c1cnn2c(-c3ccc(F)c(-c4c(F)cccc4C#N)c3)cnc2n1
active: [3] 11.9 µM | [8] 0.438 µM | [11] 13.1 µM | [12] 0.304 µM | [15] 0.00316 µM
inactive: [1] | [2] | [4] | [5] | [20] | [6] | [7] | [9] | [10] | [13] | [14] | [16] | [17] | [18] | [19]

Oc1ccccc1Cl
inactive: [1] | [2] | [3] | [4] | [5] | [6] | [7] | [8] | [9] | [10] | [11] | [12] | [13] | [14] | [15] | [16] | [17] | [18] | [19]

N#CC(Br)(Br)C(N)=O
inactive: [1] | [2] | [3] | [4] | [5] | [6] | [7] | [8] | [9] | [10] | [11] | [12] | [13] | [14] | [15] | [16] | [17] | [18] | [19]

Clc1ccc(C(c2ccc(Cl)cc2)C(Cl)Cl)cc1
inactive: [1] | [2] | [4] | [5] | [6] | [7] | [9] | [10] | [13] | [14] | [15] | [17] | [18] | [19]
active: [3] 29.5 µM | [8] 31.6 µM | [11] 81.8 µM | [12] 19.3 µM | [16] 50 µM

Cc1cccc(N)c1N
inactive: [5] | [6] | [8] | [10] | [12] | [13] | [14] | [16] | [17] | [18] | [19]
active: [1] 50 µM | [2] 61.7 µM | [3] 6.92 µM | [4] 50 µM | [7] 50 µM | [9] 64 µM | [11] 62.6 µM | [15] 50 µM

Nc1ccc(Cl)cc1N
inactive: [20] | [13] | [14] | [16] | [17] | [19]
active: [1] 18.7 µM | [2] 23.1 µM | [3] 1.81 µM | [4] 33.1 µM | [5] 29.4 µM | [6] 13.3 µM | [7] 21.5 µM | [8] 19.6 µM | [9] 13.3 µM | [10] 35.8 µM | [11] 19 µM | [12] 37.3 µM | [15] 27 µM | [18] 13.2 µM
